# Bioassay records as filed in PubChem.
# In the library only some 7.3% were active in any assay of this set; here they are far more common.
# KinaseGlo FLuc – blocks Kinase-Glo luciferase, a counter-screen artifact | Q27757 | Kinase-Glo luciferase, ATP luminescence, 8 min | Potency, µM (highest dose often 38.3 µM), for inactives: at the top dose activity change, negative = inhibition, usual class: inhibitors | actives 0.28% (n = 200,000); also: % is scaled to controls: 0 for no effect and ±100 for the full control effect; nearly all actives have a fitted effect of over 60% in size
#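 Luminescence was the read-out, taken after 8-minute incubation at ambient temperature. Luciferase turned over luciferin with 10 uM ATP in imidazole pH 7.2 buffer containing KCl, MgCl2, Tween 20 and BSA.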
# ELG1 genotoxic – induces genotoxicity in HEK293T cells with luciferase-tagged ELG1 | AID 504466 | HEK293T ELG1-luciferase reporter, luminescence, 16 h | actives 1.3% (n = 330,000) | Potency, µM (titrated, usually from 46 µM), without a hit: at the top dose activity change, positive = activation, usual class: activators; also: % of control where 0% means no effect; nearly all actives have a fitted effect of over 60% in size
#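 Step 1: seed 2,000 HEK293T ELG1-luciferase cells per well. Step 2: add compound or DMSO, incubate 16 hr at 37 °C. Step 3: ONE-Glo, 30 min at room temperature, read luminescence.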
# NPC1 prom act – activates the NPC1 promoter; Huh7 NPC1 promoter luciferase reporter, 24 h; actives 2.4% (n = 320,000); Potency, µM (top dose mostly 9.22 µM), inactives show top-dose activation, hits mostly activators; also: % of control where 0% means no effect; nearly all actives have a fitted effect of over 60% in size
#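 Quantitative HTS used a cell-based reporter: Huh7 cells stably bearing the NPC1 promoter upstream of luciferase were treated with compounds for 24 h, and promoter activation was read as luminescence.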
# FLuc counter – inhibits or activates purified firefly luciferase, miR-21 counter-screen. Potency, µM (titrated, usually from 57.5 µM), for the others: at the highest dose activity change, negative = inhibition, most hits filed as inhibitors. AID 588342. purified FLuc, Km substrates, luminescence inhibition. actives 6.9% (n = 360,000);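 also: plate controls were vehicle for no effect and reference inhibitor for full effect; nearly all actives have a fitted effect of over 55% in size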
# Target sequence (P08659 whole entry, looked up): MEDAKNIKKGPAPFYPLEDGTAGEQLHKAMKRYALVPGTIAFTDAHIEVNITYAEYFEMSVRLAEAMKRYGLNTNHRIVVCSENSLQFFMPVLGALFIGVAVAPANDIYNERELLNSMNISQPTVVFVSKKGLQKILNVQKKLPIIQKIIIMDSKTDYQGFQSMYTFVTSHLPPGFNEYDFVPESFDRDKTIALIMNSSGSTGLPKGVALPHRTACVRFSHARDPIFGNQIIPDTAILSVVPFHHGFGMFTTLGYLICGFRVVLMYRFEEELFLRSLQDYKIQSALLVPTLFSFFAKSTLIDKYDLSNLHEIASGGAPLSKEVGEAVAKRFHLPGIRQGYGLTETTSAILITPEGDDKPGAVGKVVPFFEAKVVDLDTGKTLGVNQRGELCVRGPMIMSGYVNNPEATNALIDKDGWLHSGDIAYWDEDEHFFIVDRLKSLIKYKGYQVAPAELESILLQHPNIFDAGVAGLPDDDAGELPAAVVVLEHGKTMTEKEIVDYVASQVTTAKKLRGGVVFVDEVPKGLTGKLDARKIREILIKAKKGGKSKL
#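 Purified P. pyralis luciferase, 10 nM final, with Km-level 10 uM D-luciferin and 10 uM ATP in 50 mM Tris acetate pH 7.5, 10 mM Mg acetate, 0.01% Tween-20, 0.05% BSA; 6-point qHTS titration about 60 µM downward; luminescence read.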
# SMN2 splice enh – increases expression of the SMN2 splice variant; HEK293 SMN2-luciferase splicing reporter, luminescence, 30-36 h; Potency, µM (series often up to 46.1 µM), without a hit: top-dose activity change, positive = activation, hits mostly activators; actives 2.8% (n = 210,000); AID 1458; also: % of control where 0% means no effect; nearly all actives have a fitted effect of over 55% in size
#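 qHTS luciferase splicing reporter: luminescence rises when SMN2 exon 7 is included in transfected HEK293 cells. Compound exposure lasted 30-36 h at 37C, with 4.5 mM final sodium butyrate as control, followed by a ONE-Glo read.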
# Rab9 promoter act – activators of Rab9 promoter. actives 2.8% (n = 320,000). Huh7 Rab9 promoter-luciferase reporter, luminescence, 24 h. Potency, µM (series often up to 9.22 µM), without a hit: top-dose activation, negative = inhibition, actives largely listed as activators; also: % of control where 0% means no effect; nearly all actives have a fitted effect of over 60% in size
#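 Using Huh7 cells stably transfected with Rab9 promoter–luciferase, compounds were incubated 24 h at 37 °C, 5% CO2; luciferase luminescence was read 10 min after reagent addition.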
# Active calls of the source: *; ? = inconclusive; · = no result shown; [ ] = dose if it differs, or a comment. Calls follow the shape of the dose curve; as a rule, active = well fitted curve in the direction sought with a large enough effect; inconclusive = small, poorly fitted or top-dose-only effect, or another doubt; inactive = no such curve, though single readings can be large; an effect the other way counts as inactive or inconclusive. Potency is read from the fitted curve at half-maximal effect.
SMILES,KinaseGlo FLuc,ELG1 genotoxic,NPC1 prom act,FLuc counter,SMN2 splice enh,Rab9 promoter act
O=c1c(-c2ccccc2)n[nH]c2ccccc12,·,0%,2.2µM*,9.5µM*,·,3.5µM*
COc1cccc(CNCCSc2nnnn2-c2ccccc2)c1OC,·,·,·,5%,·,·
CN(C(=O)CCc1nnc(-c2ccc(-c3ccccc3)cc2)o1)C1CCOCC1,·,-7%,21%,17µM*,·,21%
COCCNC(=O)c1cc2c(s1)-c1ccc(Cl)cc1SC2,·,?,2.5µM*,6µM*,·,2.2µM*
COC(=O)c1ccc(NC(=O)CSCc2ccccc2C)cc1,-3%,9%,0%,?,6%,-3%
Cc1cc(=O)n2[nH]c(C)c(-c3ccc(Cl)cc3)c2n1,-3%,-25%,-4%,11%,-60%,0%
Cc1nc2cc(NC(=O)NCc3ccc4c(c3)OCO4)ccc2o1,3%,1%,-3%,-2%,-2%,-2%
c1ccc2c(c1)CCC[C@H]2Nc1nc2ccccc2[nH]1,·,·,-7%[46.1 µM],·,·,-24%[46.1 µM]
CCOc1ccc(-c2csc(-c3c(N)c(C(=O)c4ccc5c(c4)OCO5)n4ccccc34)n2)cc1,·,·,·,-1%,20%,·
CC(=O)c1ccc(NC(=O)CSc2nnc(NC(=O)NC3CCCCC3)s2)cc1,·,·,·,0.48µM*,·,·
CCOC(=O)c1sc(-n2[nH]c(C)cc2=O)nc1C,-3%,2%,11%,15µM*,-3%,2%
CC1=NN(c2ccc(Br)cc2)C(=O)/C1=C/c1cccs1,0%,-3%,25%,7.6µM*,-22%,28%
CN(C)c1ccc(N/C=C/C(=O)c2ccc(F)cc2)cc1,?,2.1µM*,3.2µM*,0.48µM*,10µM*,2.5µM*
CCOC(=O)c1cn2nc(Oc3ccc(C)cc3)ccc2n1,·,?,10%,?,·,?
NC(=O)SCC(=O)Nc1ccc2ncccc2c1,-3%[7.66 µM],·,·,·,-7%[9.22 µM],·
C/C(=N/NC(=O)c1cc2ccccc2cc1O)c1ccco1,·,?,2.8µM*,5.4µM*,·,1.6µM*
CC(C)C(=O)Nc1ccc(C(=O)Nc2nnc(C(C)(C)C)s2)cc1,1%,1%,-3%,-7%,12%,-2%
CCCn1c(C)cc(C(=O)COC(=O)c2nccnc2N)c1C,-10%,?,1.1µM*,3.4µM*,10µM*,0.45µM*
COc1ccccc1Cn1c(C2CC(=O)N(c3ccccc3OC)C2)nc2ccccc21 (stereo not drawn),·,·,·,-2%,·,·
CC(=O)Nc1ccc(NC(=O)c2cc(=O)c3cc(C)c(C)cc3o2)cc1,·,5%,-1%,2.7µM*,·,3%
CC1CCN(c2ncnc3c2cnn3-c2ccc(F)cc2)CC1,·,·,·,3µM*,·,·
Cc1ccc(C)c(NC(=O)CCc2c(C)nn(-c3ccc(N4CCCC4)nn3)c2C)c1,·,·,·,0%,·,·
COc1ccc(C(=O)Nc2nnc(S(=O)(=O)N3CCN(c4ccc(C)cc4)CC3)s2)cc1,·,·,·,-2%,·,·
O=C(CN1C(=O)c2ccccc2C1=O)[C@@H](O)CN1C(=O)c2ccccc2C1=O,-5%[7.66 µM],·,·,·,7%[9.22 µM],·
O=C(Nc1ccccc1)Nc1nc(-c2ccccc2)cs1,·,2%,22%,?,·,23%
SMILES,KinaseGlo FLuc,ELG1 genotoxic,NPC1 prom act,FLuc counter,SMN2 splice enh,Rab9 promoter act
Cc1nc2sc(C)c(C)n2c(=O)c1S(=O)(=O)N1CCN(c2ccccc2F)CC1,·,·,·,-9%,·,·
O=C(Cc1ccccc1)n1nc(-c2ccco2)nc1SCc1ccccc1,-1%,?,24%,17µM*,11%,15%
COc1cccc(NC(=O)CN(C)C(=O)c2csc3c2CCCC3)c1,·,-3%,1%,10%,·,10%
Cc1nc2cc(-c3ccccc3)ccc2o1,-8%,7%,8%,12µM*,-12%,2%
O=c1c2c3c(sc2nc2n1CCCCC2)CCCC3,3%,23µM*,?,19µM*,?,?
CCOc1ccc(NCC(=O)Nc2ccc(C)cc2C)cc1,-3%,-3%,-5%,0%[2.3 µM],-9%,-4%
CCCCOc1ccc(N=Nc2ccc(N)nc2N)cn1,·,?,3.2µM*,13µM*,·,2.5µM*
O=C1NN(c2ccccc2)C(=O)/C1=C\c1ccc(-c2cc([N+](=O)[O-])ccc2O)o1,-27%,1%,-3%,15µM*,·,-4%
O=C(CCCOc1ccccc1)Nc1ccc2c(c1)OCCO2,-3%,?,1%,12µM*,·,3%
Cc1cc(/C=N/NC(=O)c2ccccc2F)c(C)n1-c1ccccc1,-5%,?,2.5µM*,2.1µM*,13µM*,0.63µM*
COc1ccc(OC(=O)/C=C/c2ccc([N+](=O)[O-])cc2)cc1,·,-1%,2%,7%,·,-10%[1.84 µM]
c1coc(-c2nnc(-c3ccco3)nn2)c1,·,4%,?,17µM*,·,?
O=C(Nc1ccc(CN2CCOCC2)cc1)c1cc2ccccn2n1,-16%,?,0.32µM*,1.2µM*,?,0.45µM*
COc1ccc(C(=O)NCCC2=CCCCC2)cc1,-5%,1.5µM*,0.35µM*,0.85µM*,2.5µM*,0.32µM*
COc1ccc(/C=N/NC(=O)c2cccc(NC(C)=O)c2)c(OC)c1,-3%,0%,1%,-17%,-6%,3%
O=C(O)c1ccc(NC(=O)c2ccccc2NC(=O)c2cccc(Br)c2)cc1,·,5%,-2%,11µM*,·,-2%
CCC1CN(C(=O)N2CCC(C(=O)NCc3cccc(F)c3)CC2)c2cc(C)ccc2O1 (stereo not drawn),·,·,·,-2%,·,·
CCCCOc1cccc(NC(=O)c2cccc(C(=O)Nc3cccc(OCCCC)c3)c2)c1,·,·,·,-13%,-3%,·
COc1cccc(C(=O)Nc2nc(-c3ccc(Br)cc3)ns2)c1,·,·,·,-13%,·,·
N=C(N)c1ccc(/C=C\c2ccc(C(=N)N)cc2)cc1,-5%[7.66 µM],·,·,·,-1%[9.22 µM],·
Cc1ccc(-c2nn(-c3ccccc3)cc2/C=C/C(=O)O)o1,1%,2%,-2%,24µM*,2%,-1%
Cc1cccc(C(=O)Nc2cccc(C(=O)OCc3cc(=O)n4nc(C(C)C)sc4n3)c2)c1,·,·,·,-20%,·,·
Cc1nc(N)sc1N=Nc1ccccc1C(F)(F)F,·,?,?,12µM*,·,2.8µM*
